Our source for the viability and inhibition values is PubChem BioAssay.

Records with an inconclusive call do not appear. The source made the active and inactive calls.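 How the source made its calls, unless noted: active means inhibition over a set limit, the all-compound mean plus 3 SD, in both replicate runs; inconclusive means over that limit in just one replicate run; inactive means at or under that limit in both runs.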

One assay can be described thus: growth suppression of PTEN-deleted HCT116, pilot screen, cell-based, HCT116 clonal line, CellTiter-Glo (AID 824;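 active means viability at or below 27.92% in each of two runs, the all-compound median minus 4 SD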;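 further: 0% = 20 µM Hyamine control and 100% = vehicle cell control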). To be noted: 60 h, at 10 µM, hits give low values. A general note: Cellular ATP, detected with luciferase, serves as a proxy for viable cell number.
By viability is commonly meant a read-out of living cells in per cent, often relative to untreated cells. With `CCOC(=O)C1CCN(C(=O)CN(c2ccc(Cl)c(C(F)(F)F)c2)S(C)(=O)=O)CC1`, the viability is 84.7% (inactive).
`CCOc1ccccc1C(=O)Nc1cc(=O)n(C)c(=O)n1C`: the viability is 100% (inactive).
In the case of `Cc1ccc(-c2cc3nc4c(c(=O)n3[nH]2)CCCC4)cc1`, the viability is 90.4% (inactive).
Same read-out and setting: to `CCOC(=O)C(C)Sc1nnc(Cc2cc(=O)[nH]c(=O)[nH]2)n1-c1ccc(Cl)cc1` (stereo not given) belongs 105% (inactive); to `c1nc(NCC2CCCO2)c2[nH]cnc2n1` (stereo not given), 99.7% (inactive); to `O=C(Nc1ccc(Cl)cn1)c1cccnc1`, 62% (inactive).
The same measure, in the same setting: with `O=C1c2ccccc2C(=O)N1C/C=C/CN1C(=O)c2ccccc2C1=O` the figure was 102% (inactive).
Consider `O=c1oc2c3c4c(cc2cc1-c1nc2ccccc2[nH]1)CCCN4CCC3`, for which the viability is 89.7% (inactive).
Same read-out and setting: to `CCCCC(=O)NCCc1cc2c(C)ccc(C)c2[nH]c1=O` belongs 106% (inactive).
As to `O=C(NCc1ccc(F)cc1)c1cc2ccccn2n1`, the viability was 89.8% (inactive).
Same read-out and setting: with `COc1cccc(C2C3=C(N=C4SCC(=O)N42)c2ccccc2CC3)c1OC` (stereo not given) the figure was 68.5% (inactive); with `CCOC(=O)N1CCC(c2cc(=O)n3[nH]c(C)c(-c4ccc(F)cc4)c3n2)CC1`, 19.7% (active); with `C=CCn1c(=O)n(CCOC)c(=O)c2sc3ccccc3c21`, 86.7% (inactive).
On the same count and under the same terms, to `Cc1ccc2cc(CCNC(=O)C(C)C)c(=O)[nH]c2c1C` belongs 99.1% (inactive).
On the same count and under the same terms, to `COc1ccc(S(=O)(=O)N2CCCC2C(=O)Nc2ccc(O)cc2)cc1` (stereo not given) belongs 108% (inactive); to `Cc1cccc(-n2ncc3c(NCc4cccnc4)ncnc32)c1`, 87.5% (inactive).
Consider `COc1cccc(NC(=O)C2CCCN(S(=O)(=O)c3cccc4cccnc34)C2)c1` (stereo not given), for which the viability was 70.6% (inactive).
Same read-out and setting: to `CCc1nnc(NC(=O)COC(=O)CN2C(=O)c3ccccc3C2=O)s1` belongs 89.8% (inactive).
On the same count and under the same terms, with `O=C(C1CCN(c2nnc(-n3cccc3)s2)CC1)N1CCc2ccccc2C1` the figure was 94.1% (inactive); with `Cc1c(C(=O)NC2CC2)oc2ccc(S(=O)(=O)N3CCCCCC3)cc12`, 90.8% (inactive).
Still for that read-out and setting: with `Cc1sc2nc(SCC(=O)NCCO)n(C)c(=O)c2c1C` the figure was 94.6% (inactive).
In the case of `S=c1[nH]nc(-c2ccccc2)n1C1C=CCCC1` (stereo not given), the viability is 101% (inactive).
Still for that read-out and setting: to `c1ccc(N2CCN(Cc3cn4cccnc4n3)CC2)cc1` belongs 95.1% (inactive); to `CCCCc1ccc(NC(=O)C2CCCO2)cc1` (stereo not given), 94.5% (inactive); to `Cc1[nH]c2ccccc2c(=O)c1CN1CCCCC1`, 105% (inactive).
With `Cc1ccccc1-n1c(Cn2c(=O)sc3ccccc32)nnc1SCC(=O)N1CCCC1`, the viability was 104% (inactive).
Same read-out and setting: to `COc1ccccc1-n1c(=O)[nH]c2c(C(N)=O)nc(CC(C)C)nc21` belongs 99.5% (inactive).
The same measure, in the same setting: with `Cc1ccccc1-c1nc(CN2CCC(C(=O)N3CCC(C(N)=O)CC3)CC2)c(C)o1` the figure was 99.2% (inactive).
With `CCCCN(CC)CCCNC(=O)c1cc2c(=O)n(C)c3ccccc3c2n1C`, the viability is 54.6% (inactive).
Same read-out and setting: with `Cc1nn(-c2ccc(F)cc2)c2c1cc(C#N)c1nc3ccccc3n12` the figure was 93.5% (inactive); with `CCCn1c(OC)nc2c1c(=O)n(C)c(=O)n2C`, 97% (inactive).
As for `CCOC(=O)Cc1ccc(NS(=O)(=O)c2ccc(SC)cc2)cc1`, the viability is 88.1% (inactive).
With `CC(C)Sc1nc2c(c(=O)n1-c1ccc(F)cc1)SCC2`, the viability was 87.1% (inactive).
Same read-out and setting: with `COc1cccc(C2CC(c3c(Cl)cccc3Cl)n3nc(N)nc3N2)c1` (stereo not given) the figure was 91.4% (inactive); with `Cc1cccc(OCCNC(=O)c2ncn[nH]2)c1`, 99.7% (inactive).
On the same count and under the same terms, to `COc1ccc(S(=O)(=O)N2CCN(c3ccc(C)cc3C)CC2)cc1OC` belongs 72.2% (inactive); to `CS(=O)(=O)NCCSCc1c(F)cccc1Cl`, 91.9% (inactive).
The same measure, in the same setting: with `CC(C)CCNC(=O)Cn1c(NCCC(C)C)nc2c1c(=O)n(C)c(=O)n2C` the figure was 92.8% (inactive); with `CCOC(=O)N1CCC(NC(=O)C2CCCN(C(=O)c3cc4sccc4n3C)C2)CC1` (stereo not given), 95.7% (inactive).
As to `CCOC(=O)N1CCC(NC(=O)c2cc(C(=O)NC3CCCC3)ccc2CO)CC1`, the viability was 90.2% (inactive).

Another assay in a line: inhibitors of the yeast RAM network, pilot screen, dse1pr::URA3 reporter, 5-FOA selection (AID 869).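 Further: 0% = DMSO wells with no growth and 100% = 10 µM 1-NA-PP1 with full growth; RAM network block rescues cells from 5-FOA so hits raise OD615 growth.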 To be noted: S. cerevisiae dse1pr::URA3 5-FOA growth, OD615, 2 d; at 10 µM; hits give high values; strain carries analog-sensitive mutant Cbk1 kinase.
A word on the inhibition: it is the drop in the measured response relative to a control, in per cent. Regarding `CCOC(=O)C1CCN(C(=O)CN(c2ccc(Cl)c(C(F)(F)F)c2)S(C)(=O)=O)CC1`, the inhibition was -0.1% (inactive).
Regarding `CCOc1ccccc1C(=O)Nc1cc(=O)n(C)c(=O)n1C`, the inhibition is 0.715% (inactive).
Same read-out and setting: with `Cc1ccc(-c2cc3nc4c(c(=O)n3[nH]2)CCCC4)cc1` the figure was 2.7% (inactive); with `CCOC(=O)C(C)Sc1nnc(Cc2cc(=O)[nH]c(=O)[nH]2)n1-c1ccc(Cl)cc1` (stereo not given), 1.45% (inactive); with `c1nc(NCC2CCCO2)c2[nH]cnc2n1` (stereo not given), 1.3% (inactive).
The same measure, in the same setting: with `O=C(Nc1ccc(Cl)cn1)c1cccnc1` the figure was 1.56% (inactive); with `O=C1c2ccccc2C(=O)N1C/C=C/CN1C(=O)c2ccccc2C1=O`, 3.1% (inactive).
Same read-out and setting: to `O=c1oc2c3c4c(cc2cc1-c1nc2ccccc2[nH]1)CCCN4CCC3` belongs 1.73% (inactive).
On to `CCCCC(=O)NCCc1cc2c(C)ccc(C)c2[nH]c1=O`, for which the inhibition was 1.61% (inactive).
Same read-out and setting: with `O=C(NCc1ccc(F)cc1)c1cc2ccccn2n1` the figure was 0.47% (inactive); with `COc1cccc(C2C3=C(N=C4SCC(=O)N42)c2ccccc2CC3)c1OC` (stereo not given), 0.915% (inactive); with `CCOC(=O)N1CCC(c2cc(=O)n3[nH]c(C)c(-c4ccc(F)cc4)c3n2)CC1`, 0.04% (inactive).
Still for that read-out and setting: with `C=CCn1c(=O)n(CCOC)c(=O)c2sc3ccccc3c21` the figure was 0.25% (inactive); with `Cc1ccc2cc(CCNC(=O)C(C)C)c(=O)[nH]c2c1C`, 1.52% (inactive); with `COc1ccc(S(=O)(=O)N2CCCC2C(=O)Nc2ccc(O)cc2)cc1` (stereo not given), 1.98% (inactive).
On the same count and under the same terms, to `Cc1cccc(-n2ncc3c(NCc4cccnc4)ncnc32)c1` belongs 2.54% (inactive); to `COc1cccc(NC(=O)C2CCCN(S(=O)(=O)c3cccc4cccnc34)C2)c1` (stereo not given), 1.77% (inactive); to `CCc1nnc(NC(=O)COC(=O)CN2C(=O)c3ccccc3C2=O)s1`, 0.785% (inactive).
On to `O=C(C1CCN(c2nnc(-n3cccc3)s2)CC1)N1CCc2ccccc2C1`, for which the inhibition was 3.21% (inactive).
On the same count and under the same terms, with `Cc1c(C(=O)NC2CC2)oc2ccc(S(=O)(=O)N3CCCCCC3)cc12` the figure was 0.26% (inactive); with `Cc1sc2nc(SCC(=O)NCCO)n(C)c(=O)c2c1C`, 3.88% (inactive); with `S=c1[nH]nc(-c2ccccc2)n1C1C=CCCC1` (stereo not given), 1.67% (inactive).
On the same count and under the same terms, with `c1ccc(N2CCN(Cc3cn4cccnc4n3)CC2)cc1` the figure was 0.465% (inactive); with `CCCCc1ccc(NC(=O)C2CCCO2)cc1` (stereo not given), 1.05% (inactive).
Same read-out and setting: to `Cc1[nH]c2ccccc2c(=O)c1CN1CCCCC1` belongs 0.515% (inactive).
On to `Cc1ccccc1-n1c(Cn2c(=O)sc3ccccc32)nnc1SCC(=O)N1CCCC1`, for which the inhibition was -0.765% (inactive).
The same measure, in the same setting: with `COc1ccccc1-n1c(=O)[nH]c2c(C(N)=O)nc(CC(C)C)nc21` the figure was 1.01% (inactive); with `Cc1ccccc1-c1nc(CN2CCC(C(=O)N3CCC(C(N)=O)CC3)CC2)c(C)o1`, 1.07% (inactive); with `CCCCN(CC)CCCNC(=O)c1cc2c(=O)n(C)c3ccccc3c2n1C`, -0.01% (inactive).
Still for that read-out and setting: with `Cc1nn(-c2ccc(F)cc2)c2c1cc(C#N)c1nc3ccccc3n12` the figure was 0.36% (inactive); with `CCCn1c(OC)nc2c1c(=O)n(C)c(=O)n2C`, 2.22% (inactive).
On the same count and under the same terms, to `CCOC(=O)Cc1ccc(NS(=O)(=O)c2ccc(SC)cc2)cc1` belongs 0.825% (inactive).
For `CC(C)Sc1nc2c(c(=O)n1-c1ccc(F)cc1)SCC2`, the inhibition is 0.61% (inactive).
Still for that read-out and setting: with `COc1cccc(C2CC(c3c(Cl)cccc3Cl)n3nc(N)nc3N2)c1` (stereo not given) the figure was -0.3% (inactive); with `Cc1cccc(OCCNC(=O)c2ncn[nH]2)c1`, 1.01% (inactive); with `COc1ccc(S(=O)(=O)N2CCN(c3ccc(C)cc3C)CC2)cc1OC`, 2.41% (inactive).
Consider `CS(=O)(=O)NCCSCc1c(F)cccc1Cl`, for which the inhibition was 1.1% (inactive).
On the same count and under the same terms, with `CC(C)CCNC(=O)Cn1c(NCCC(C)C)nc2c1c(=O)n(C)c(=O)n2C` the figure was 0.94% (inactive).
As to `CCOC(=O)N1CCC(NC(=O)C2CCCN(C(=O)c3cc4sccc4n3C)C2)CC1` (stereo not given), the inhibition was 0.665% (inactive).
On the same count and under the same terms, to `CCOC(=O)N1CCC(NC(=O)c2cc(C(=O)NC3CCCC3)ccc2CO)CC1` belongs 1.87% (inactive).
